target: Shiga toxin 2 (Escherichia coli O157:H7) (UniProt P09385+P09386); experiment: E. coli 0.157:H7 Shiga Toxin SOP - stx2 screening assay; format: functional; set-up: scale not given: direction of the effect not stated beside the values; conditions: 30 µM

Compound | Percent Effect
CN(C)Cc1nnc(C2CCN(C(=O)CCc3cccs3)CC2)n1C | -11.1%
CN(C)C1CCN(C(=O)NCc2ccccc2Cn2cncn2)CC1 | 0.165%
COC(=O)N1CCc2ccc(NC(=O)c3cn(C)nn3)cc2C1 | -90%
CCn1c(C2CCCN(Cc3nccn3CCOC)C2)nn(C)c1=O (stereo not given) | 5.34%
Cc1c(C)n(-c2ccccn2)c2nc3c(c(N)c12)CCCC3 | -68.1%
Cc1nc(C(C)C)sc1C(=O)NS(=O)(=O)c1ccc(C#N)cc1 | 0.0303%
COc1cccc(N2CCN(C(=O)[C@H](O)C3CCCCC3)CC2=O)c1 | -7.11%
Cc1ccoc1C(=O)NCC(Cc1ccc(F)cc1)C(N)=O (stereo not given) | 9.66%
CCOc1ncccc1NC(=O)NC1CCN(S(C)(=O)=O)CC1 | -16.8%
Cc1[nH]ccc1C(=O)Nc1cccc(CN2CCC(O)CC2)c1 | -28.9%
O=C(NCCn1ccnc1)N1CCN(Cc2cccs2)CC1 | -34.2%
CN(C(=O)Cc1ccc2c(c1)OCCO2)C1CCCC1 | 0.101%
CCCC1CCCN(Cc2csc(-c3cnn(C)c3)n2)CC1 (stereo not given) | 20.9%
CCc1n[nH]c(C2CN(C(=O)c3nc(C)n4ccccc34)CCO2)n1 (stereo not given) | -2.71%
Cc1ccc2c(c1)CCC21CCN(C(=O)CO)CC1 | -38.4%
COCCN1CCCC(c2nc3c([nH]2)CC(C)(C)CNC3=O)C1 (stereo not given) | 0.913%
Cc1nc(N2CCN(C(=O)c3ccc(O)cc3)CC2)c2cnn(C)c2n1 | 3.77%
CCOc1ncccc1C(=O)N1CCCC(c2nccn2CCOC)C1 (stereo not given) | -0.308%
CSCC(C)(O)CNC(=O)c1ccc(Br)cc1C (stereo not given) | -16%
O=C(CSc1ccccn1)N1C[C@H]2CC[C@@H]1CN(Cc1cscn1)C2 | -6.72%

Compound | Percent Effect
CCOc1ncccc1NC(=O)N1CCc2ccccc2C1 | 3.47%
Cc1cc(C)c(CNC(=O)NCC(c2ccccc2)N(C)C)c(=O)[nH]1 (stereo not given) | 23.9%
COCC(=O)N1CC[C@@H]2CN(Cc3cccc(Cl)c3)S(=O)(=O)[C@@H]2CC1 | -12.7%
Cc1ccc(NC(=O)C2CSCN2C(=O)c2cnccn2)c(C)c1 (stereo not given) | -39.3%
Cc1cc(C[C@@H]2COC[C@H]2NCc2ccc(Br)s2)on1 | 4.69%
Cc1cc(C)nc(CCNC(=O)C(c2ccc(F)cc2)N(C)C)n1 (stereo not given) | -52.8%
c1cnn(-c2ccc(CN3CCOC(Cn4cncn4)C3)cc2)c1 (stereo not given) | 9.62%
Cn1cc(CCC(=O)N2C[C@H]3CC[C@@H]2CN(Cc2ccccc2)C3)cn1 | -3.02%
COCC1CCN(C(=O)c2cccc(S(=O)(=O)NCC3(C)COC3)c2)C1 (stereo not given) | 10.4%
O=C(O)CC1CN(Cc2ccccc2)CCO1 (stereo not given) | -5.59%
CCOc1cccc(CNc2ccccc2C(=O)OC)c1O | -53.6%
CN(C)C(=O)N1CCN(C(=O)CCc2ccccc2)[C@H]2CS(=O)(=O)C[C@H]21 | -13.3%
Cc1noc([C@H]2C[C@@H]3CCN(C(=O)C4CCOCC4)C[C@H]3O2)n1 | -0.561%
COCC(=O)N1Cc2cn(C)nc2C(COc2cccnc2)C1 (stereo not given) | -21.7%
CN1CCOC(CNCc2nc(-c3ccccc3)cs2)C1 (stereo not given) | -26%
Cc1nc(C(C)(C)NC(=O)Nc2ccccc2)no1 | -0.789%
CC(O)CN1CCN(Cc2cccc(C(=O)N(C)C)c2)CC1 (stereo not given) | -1.9%
Cc1nn(C)c(C)c1CNCc1ccnc(N2CCOCC2)c1 | -9.51%
CCc1ccc(C(=O)N2CCN(CC(C)O)CC2)o1 (stereo not given) | 5.26%
COCC(=O)N1CC[C@H]2C[C@H](C)O[C@@H]2C1 | 3.29%
